Compounds with a hit are over-represented: about 3.2% of the library has one in this group of screens.
SMARCA2 activ: increases SMARCA2 function in MMTV reporter cells | MG213 cells, MMTV-luciferase reporter, dexamethasone, overnight | activation, % at 9.1 µM | 370,000 compounds, 1% hits; in the data active = activation above about 7.8%
esBAF inh: blocks esBAF chromatin remodeling in mouse ES cells; Bmi1-luciferase knock-in reporter, 24 h; 100% = twice the neutral-well signal; 350,000 compounds, 2% hits; reporter increase, % at 12.5 µM; in the data active = activation above about 40%; inconclusive = no clear call, values can overlap the other calls;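 note: a rise in the Bmi1 reporter signal indicates esBAF inhibition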
Dyrk1A ADPGlo: inhibitors of rat Dyrk1A kinase; 310,000 compounds, 0.43% hits; ADP-Glo luminescence, NFATc1 peptide; inhibition, % at 12.5 µM; AID 504441; in the data active = inhibition above about 50%
Rtt109 HAT inh: inhibitors of Candida albicans Rtt109/Vps75 histone acetyltransferase | 330,000 compounds, 0.16% hits | purified Rtt109/Vps75, ThioGlo CoA-SH fluorescence, 4 h | AID 540336 | Q5AAJ8 | inhibition, % at 34.9 µM;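 active = inhibition of at least 50% in every replicate; inconclusive = best replicate reaches 50% inhibition but some replicates fall short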
CDK5 inh: blocks human CDK5/p35 kinase activity; Recombinant CDK5/p35, ADP-Glo luminescence, 60 min; inhibition, % at 10 µM; 330,000 compounds, 0.01% hits; AID 488839;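 active = highest replicate inhibition of at least 50% and at least 75% of replicates reaching 50%; inconclusive = only one of the two criteria met; inactive = both criteria failed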
Target sequence (Q00535 whole entry, looked up): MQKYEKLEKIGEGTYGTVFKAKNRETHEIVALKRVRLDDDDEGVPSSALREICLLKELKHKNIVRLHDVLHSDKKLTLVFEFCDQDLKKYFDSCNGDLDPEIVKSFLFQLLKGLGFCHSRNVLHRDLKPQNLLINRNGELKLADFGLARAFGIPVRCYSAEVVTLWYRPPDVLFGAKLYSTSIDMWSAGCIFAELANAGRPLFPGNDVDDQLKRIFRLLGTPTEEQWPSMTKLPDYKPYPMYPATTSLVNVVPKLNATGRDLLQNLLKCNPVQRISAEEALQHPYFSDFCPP
Target sequence (Q15078 whole entry, looked up): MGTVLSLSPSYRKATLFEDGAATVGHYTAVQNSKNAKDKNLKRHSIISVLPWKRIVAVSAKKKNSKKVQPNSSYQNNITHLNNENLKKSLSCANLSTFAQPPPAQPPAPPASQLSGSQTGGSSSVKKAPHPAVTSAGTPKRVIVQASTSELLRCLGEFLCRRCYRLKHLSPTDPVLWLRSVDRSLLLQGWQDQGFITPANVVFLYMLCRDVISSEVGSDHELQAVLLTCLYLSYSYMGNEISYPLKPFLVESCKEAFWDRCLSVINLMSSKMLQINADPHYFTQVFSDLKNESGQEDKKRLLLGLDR
dFosB activator: activators of mouse delta FosB homodimer; P13346; purified delta FosB, TAMRA-CDK5 oligo fluorescence polarization; percent of positive-control signal above neutral wells; activation, % at 25 µM; 340,000 compounds, 0.99% hits; AID 493131;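 active = mean activation above about 17%, with every replicate also reaching it, limit read from the data, passing the limit was not always enough; inconclusive = only one of the two conditions met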
Each line names hits and unclear results; the compound was inactive in the other large screens.

O=C(NCc1ccccc1F)c1cc(=O)[nH]c2ccccc12	none
Brc1ccc(N=NNc2ccccc2)cc1	esBAF inh 53.5
O=C(c1ccco1)N1CCCC(Nc2ccc3c(c2)OCCO3)C1 (stereo unspecified)	esBAF inh 43
O=C(Cc1cccs1)N/N=C/C(Cl)=C/c1ccccc1	none (no result: esBAF inh)
Nn1c(SCc2ccccc2)nnc1-c1ccccn1	esBAF inh 43
CCOc1ccc(S(=O)(=O)Nc2cccc(-c3ccc(N4CCCCCC4)nn3)c2)cc1	none
O=C(Nc1ccc(N2CCCC2)cc1)c1cccc(-c2cc3ccccc3oc2=O)c1	dFosB activator 17
COc1ccccc1N/C=C/c1onc(C)c1[N+](=O)[O-]	none (no result: esBAF inh)
CC1CCCCC12NC(=O)N(CC(=O)NC(=O)Nc1ccc3c(c1)OCCO3)C2=O (stereo unspecified)	esBAF inh 57
C[C@H]1CN([C@@H](C)CO)C(=O)Cc2cc(NC(=O)CCN3CCOCC3)ccc2O[C@H]1CN(C)C(=O)Nc1cccc2ccccc12	none (no result: SMARCA2 activ, Dyrk1A ADPGlo, Rtt109 HAT inh, CDK5 inh, dFosB activator)
Cc1c(C(=O)Nc2ccc3c(c2)CCC3)cccc1[N+](=O)[O-]	esBAF inh 82
O=C(Nc1ccc(NC(=O)C2CC2)cn1)c1ccccc1	none
O=C(C1CCCO1)N1CCN(C(=S)Nc2ccc(Cl)cc2Cl)CC1 (stereo unspecified)	Rtt109 HAT inh 53 (no result: esBAF inh)
O=C(NCCc1cccs1)c1cccs1	esBAF inh 61
C[C@@H]1CCCCO[C@H](CN(C)C(=O)CCCN(C)C)[C@H](C)CN([C@@H](C)CO)C(=O)c2cc(NC(=O)C3CCCCC3)ccc2O1	none (no result: SMARCA2 activ, Dyrk1A ADPGlo, Rtt109 HAT inh, CDK5 inh, dFosB activator)
O=C(NCC[C@H]1CC[C@@H](NC(=O)C2CCCC2)[C@H](CO)O1)Nc1ccc(Cl)cc1	none (no result: SMARCA2 activ, Dyrk1A ADPGlo, Rtt109 HAT inh, CDK5 inh, dFosB activator)
CCCCCCSc1nsc(NC(C)=O)n1	esBAF inh 60
CNc1cc(-c2cnn(CC(C)C)c2)ncn1	esBAF inh 51.2 (no result: Dyrk1A ADPGlo, Rtt109 HAT inh, CDK5 inh, dFosB activator)
C[C@@H]1CCCCO[C@H](CN(C)C(=O)NC2CCCCC2)[C@@H](C)CN([C@H](C)CO)C(=O)c2cc(NC(=O)CCCN(C)C)ccc2O1	none (no result: SMARCA2 activ, Dyrk1A ADPGlo, Rtt109 HAT inh, CDK5 inh, dFosB activator)
O=C(NCc1ccncc1)C(=O)NCC(c1ccco1)N1CCN(c2ccc(F)cc2)CC1 (stereo unspecified)	Rtt109 HAT inh 53
Clc1ccc(-c2csc(N3CCN(c4ccccc4)CC3)n2)cc1	none
Cc1noc(C)c1NC(=O)Nc1ccc2c(c1)C(=O)N([C@@H](C)CO)C[C@H](C)[C@@H](CN(C)Cc1ccc(C(F)(F)F)cc1)OCCCC[C@H](C)O2	none (no result: SMARCA2 activ, Dyrk1A ADPGlo, Rtt109 HAT inh, CDK5 inh, dFosB activator)
CC(=O)NC(c1cccc(F)c1)c1nc(-c2ccccc2C)cs1 (stereo unspecified)	none (no result: Dyrk1A ADPGlo, Rtt109 HAT inh, CDK5 inh, dFosB activator)
CCSc1nnc(NC(=O)c2cccc3ccccc23)s1	none
CNC[C@@H]1Oc2cc(C3=CCCC3)ccc2S(=O)(=O)N([C@@H](C)CO)C[C@H]1C	none (no result: SMARCA2 activ, Dyrk1A ADPGlo, Rtt109 HAT inh, CDK5 inh, dFosB activator)
COc1cccc2c(=O)c(C(=O)NCCc3ccccc3)c[nH]c12	esBAF inh 55
CCOC(=O)c1cc2c(=O)c3cc(C)ccc3oc2nc1C	none (no result: SMARCA2 activ, esBAF inh)
Cc1ccc2cc(CN(C(=O)c3ccco3)c3ccccc3)c(=O)[nH]c2c1	esBAF inh 54
CCCCN(C=O)c1c(CC)nc2c(OCC(=O)c3ccc(F)cc3)cccn12	SMARCA2 activ 7.9 (no result: Dyrk1A ADPGlo, Rtt109 HAT inh, CDK5 inh, dFosB activator)
CC=Cc1ccc2n(c1=O)C[C@@H]1[C@@H](CO)[C@H](C(=O)N3CCCCC3)[C@H]2N1Cc1ccccn1 (mixture of isomers)	none (no result: SMARCA2 activ, Dyrk1A ADPGlo, Rtt109 HAT inh, CDK5 inh, dFosB activator)
CO[C@@H]1CN(C)C(=O)c2cc(NC(C)=O)ccc2OC[C@H](C)N(C(=O)c2ccccc2F)C[C@@H]1C	none (no result: SMARCA2 activ, Dyrk1A ADPGlo, Rtt109 HAT inh, CDK5 inh, dFosB activator)
Cc1ccc(CCNC(=O)C2CC(c3ccccc3[N+](=O)[O-])=NO2)cc1 (stereo unspecified)	none (no result: Dyrk1A ADPGlo)
N#C/C(=N/Nc1ccc(OC(F)(F)F)cc1)C(N)=S	none (no result: esBAF inh)
Cc1ccc(S(=O)(=O)/N=C(/NC(=S)Nc2ccccc2)c2ccccc2)cc1	esBAF inh 55.5
CC(C)C(=O)Nc1cccc(-c2nc3ccccc3o2)c1	esBAF inh 41
COCCNC(=O)c1cc(-c2ccccc2OC)on1	esBAF inh inconclusive
Cc1ccc2oc(-c3cccc(NC(=O)C4CCCO4)c3)nc2c1 (stereo unspecified)	esBAF inh 79
Cc1ccc(CNC(=O)Nc2ccccc2)c(C)c1	esBAF inh 70.8, dFosB activator inconclusive
Cc1occc1C(=O)N/N=C/c1c[nH]c2ccccc12	esBAF inh 50 (no result: SMARCA2 activ)
O=C(CSCc1c(F)cccc1F)Nc1ccccc1	esBAF inh 51.4
CN1CCC(=O)N([C@H](CSc2ccccc2)c2ccccc2)CC1	none
Nc1ccc(O)c(-c2nc3ccccc3s2)c1	none
O=C(Nc1nccs1)c1ccc(-c2ccc(F)c(Cl)c2)o1	esBAF inh 57
N#Cc1c(/N=C/c2cc(Br)cs2)sc2c1CCC2	esBAF inh 78
Cc1nc2cc(C(=O)O)ccc2s1	esBAF inh 73
COc1ccc(Nc2nc(N)nc(CSc3nnc(N)s3)n2)cc1	none
O=C(Nc1ccccc1)c1cc(C2CCCCN2S(=O)(=O)c2cccs2)on1 (stereo unspecified)	esBAF inh 82 (no result: Dyrk1A ADPGlo, Rtt109 HAT inh, CDK5 inh, dFosB activator)
COc1ccccc1Oc1ccc(N/C=C/C(=O)c2ccco2)cc1	esBAF inh 86.8
CCOC(=O)c1ccc(NC(=O)c2ccccc2[N+](=O)[O-])cc1	esBAF inh 73
Cc1ccc2c(COC(=O)c3ccccc3Cl)cc(=O)oc2c1	esBAF inh 70.9
N#Cc1ccsc1NC(=O)c1ccc2ncsc2c1	esBAF inh 71.4 (no result: Dyrk1A ADPGlo, Rtt109 HAT inh, CDK5 inh, dFosB activator)
CCN(CC)c1ccc(NC(=O)C2CC3CCC2C3)cc1 (stereo unspecified)	esBAF inh 47.7
Cc1ccc(NC(=O)[C@@H]2CCC(=O)N2C2OC(=O)c3ccccc32)cc1Cl (stereo partly specified)	none
O=C(COC(=O)c1ccc2c(c1)OCO2)NCc1ccc2c(c1)OCO2	none
Nc1ccc(N(c2ccccc2)c2ccc(N)cc2)cc1	dFosB activator 23
COc1ccc2nc(C)cc(NCCN3CCOCC3)c2c1	none
O=C(OCc1cc(=O)n2ccsc2n1)c1ccc(O)cc1O	esBAF inh 54.4 (no result: Dyrk1A ADPGlo)
Cc1ccc(S(=O)(=O)N(C)C[C@H]2OCCCC[C@H](C)Oc3ccc(NS(=O)(=O)c4ccc(F)cc4)cc3C(=O)N([C@@H](C)CO)C[C@H]2C)cc1	none (no result: SMARCA2 activ, Dyrk1A ADPGlo, Rtt109 HAT inh, CDK5 inh, dFosB activator)
CCOc1ccc(-c2c(C(=O)N/N=C/c3ccc(C)cc3)nnn2-c2nonc2N)cc1	dFosB activator 33.5
Cc1[nH]c2ccccc2c1/C=C/c1cc[n+](C)cc1	none
Cc1c(/C=N\NC(=O)c2cccc(F)c2)cnn1C	none (no result: esBAF inh)
CCN(CC)CCNc1cccc2sc3ccccc3c(=O)c12	none (no result: Dyrk1A ADPGlo, Rtt109 HAT inh, CDK5 inh, dFosB activator)
NC(=O)c1ccccc1NC(=O)COc1ccc2c(c1)OCO2	esBAF inh 47.8

Screening results: PubChem, several laboratories
